Compound activity as filed in PubChem.
Compounds with a hit are over-represented: about 2.4% of the library has one in this group of screens.
PP1 inh: PP1-alpha phosphatase inhibitors, primary screen, counter-screen for PP5 inhibitor project, biochemical, fluorescence, OMFP substrate, single point; purified PP1alpha; AID 2235, 2010; inhibition, % at 6.7 µM; Serine/threonine-protein phosphatase PP1-alpha catalytic subunit (Homo sapiens), P62136; 320,000 tested, 0.9% active;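 active means inhibition above the mean inhibition of all tested compounds plus 3 SD, computed separately for each screening campaign, cut at about 15% in these data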
PREPL inh: PREPL enzyme inhibitors, primary screen, biochemical, fluorescence polarization | Prolyl endopeptidase-like (Homo sapiens), Q4J6C6 | recombinant PREPL, fluorescence polarization activity-based probe | inhibition, % at 5.96 µM | 320,000 tested, 0.68% active; in the data active means inhibition above about 43%;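 further: 0% = enzyme with DMSO and 100% = wells lacking enzyme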
Target sequence (Q4J6C6 whole entry, looked up): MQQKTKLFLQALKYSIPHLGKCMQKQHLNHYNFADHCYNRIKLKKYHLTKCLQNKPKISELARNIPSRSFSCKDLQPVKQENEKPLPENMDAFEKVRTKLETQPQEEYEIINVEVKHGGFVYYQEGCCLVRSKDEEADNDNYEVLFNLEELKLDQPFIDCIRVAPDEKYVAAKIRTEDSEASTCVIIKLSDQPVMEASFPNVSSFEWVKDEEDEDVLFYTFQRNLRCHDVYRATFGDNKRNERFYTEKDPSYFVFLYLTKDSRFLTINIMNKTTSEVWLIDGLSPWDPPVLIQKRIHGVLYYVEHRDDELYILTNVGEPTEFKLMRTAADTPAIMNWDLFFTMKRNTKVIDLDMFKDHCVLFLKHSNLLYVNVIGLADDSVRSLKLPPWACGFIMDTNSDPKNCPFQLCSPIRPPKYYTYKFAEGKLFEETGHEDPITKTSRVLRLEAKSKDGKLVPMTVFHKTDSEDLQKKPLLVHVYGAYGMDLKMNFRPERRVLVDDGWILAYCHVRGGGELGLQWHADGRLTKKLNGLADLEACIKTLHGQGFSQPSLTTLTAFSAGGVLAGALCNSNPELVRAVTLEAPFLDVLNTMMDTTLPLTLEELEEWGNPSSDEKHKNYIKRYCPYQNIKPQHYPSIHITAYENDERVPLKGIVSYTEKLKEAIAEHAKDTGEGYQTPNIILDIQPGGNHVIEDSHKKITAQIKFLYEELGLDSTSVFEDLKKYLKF
Rpn11 block: Rpn11 (PSMD14) deubiquitinase inhibitors, primary screen, biochemical, fluorescence polarization, uHTS; human 26S proteasome, Ub4-pepOG fluorescence polarization; 20S core pre-blocked with epoxomicin; inhibition, % at 20 µM; 360,000 tested, 0.59% active; AID 588493, 2011;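 active means inhibition at 20 µM, scaled to each plate's controls, above about 33%, limit read from the data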
NadD inh: inhibitors of S. aureus NadD, primary screen, biochemical, colorimetric, uHTS. Nicotinate-nucleotide adenylyltransferase NadD (Staphylococcus aureus N315). purified NadD enzyme, colorimetric absorbance read-out. inhibition, % at 20 µM. 360,000 tested, 0.78% active; in the data active means inhibition above about 26%
PP5 inh: PP5 phosphatase inhibitors, primary screen, biochemical, fluorescence | Serine/threonine-protein phosphatase 5 (Homo sapiens), P53041 | purified PP5c, OMFP substrate fluorescence | inhibition, % at 6.7 µM | 320,000 tested, 0.18% active | AID 1987, 2009;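 active means inhibition above the campaign's mean inhibition across all tested compounds plus 3 SD, cut at about 9.5% in these data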;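 further: 0% = DMSO only and 100% = 100 µM cantharidin control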
PP1 confirm: PP1 phosphatase inhibitors, confirmation, biochemical, fluorescence, OMFP substrate, triplicate | shares compounds with PP1 inh | purified PP1alpha | inhibition, % at 6.7 µM | 1,900 tested, 52% active | AID 2358, 2010;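 active means mean PP1 inhibition above a set limit taken from the earlier primary screen, cut at about 15% in these data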
PP5 inh counter: PP5 phosphatase inhibition by PP1 hits, confirmation, counter-screen for PP1 inhibitor project, biochemical, fluorescence, triplicate; shares compounds with PP1 inh; purified PP5c, OMFP fluorescence; inhibition, % at 6.7 µM; 1,900 tested, 4% active; AID 2360, 2010;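 active means mean PP5 inhibition over triplicate wells above about 9.5% taken from the earlier PP1 screen, limit read from the data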
NadD conf: inhibitors of S. aureus NadD, confirmation, biochemical, colorimetric, single concentration | shares compounds with NadD inh | purified S. aureus NadD, colorimetric enzyme assay | inhibition, % at 20 µM | 2,000 tested, 13% active; in the data active means inhibition mostly above about 42%, no sharp cut-off; inactive means mostly below about 42%
Active calls of the source: *; · = no result given.

SMILES | PP1 inh | PREPL inh | Rpn11 block | NadD inh | PP5 inh | PP1 confirm | PP5 inh counter | NadD conf
C[C@@H]1CCCCO[C@@H](CN(C)S(=O)(=O)c2ccc(Cl)cc2)[C@@H](C)CN([C@H](C)CO)C(=O)c2cc(N(C)C)ccc2O1 | · | · | 4.9 | 4.8 | · | · | · | ·
O=C(CN1CCN(C(=O)c2cccs2)CC1)Nc1ccc(Br)cc1 | 0.3 | 4.9 | -3.6 | -5.1 | -0.2 | · | · | ·
CCN(CC)C(=S)SCC(=O)Nc1nc(-c2ccccc2)c(-c2ccccc2)o1 | 15.0 | 13.0 | -2.9 | 7.6 | 2.7 | · | · | ·
Nc1ccc2nc(-c3cccc(-c4nc5ccc(N)cc5[nH]4)c3)[nH]c2c1 | 42.1* | 28.1 | 3.6 | 39.1* | 2.6 | -2.5 | 4.3 | 23.8
Cc1sc2nc(CN3CCCC3)nc(N3CCN(S(=O)(=O)c4cccc(F)c4)CC3)c2c1C | 18.6* | 24.6 | · | 29.6* | 2.5 | 3.0 | -1.7 | -10.6
CCCOc1cccc(C(=O)NCCNC(=O)c2ccc(C)nc2)c1 | 1.2 | 19.0 | -3.5 | -4.2 | 2.3 | · | · | ·
Cc1cc(C)c2nc(NNC(=O)c3ccc(S(=O)(=O)N4CCc5ccccc5C4)cc3)sc2c1 | 21.9* | 8.4 | 23.9 | 60.4* | 1.1 | 26.8* | 1.0 | 61.2*
COc1ccc(/C=C2\SC(=O)N(CCC(=O)Nc3ccc(S(=O)(=O)Nc4nccs4)cc3)C2=O)cc1 | 21.0* | 1.1 | 5.4 | 75.6* | 4.0 | 10.4 | 1.1 | 60.0*
Cc1ccsc1C(=O)NC1CCCN(Cc2ccc(Cl)cc2)C1 (centres undefined) | · | · | -19.0 | 3.8 | · | · | · | ·
CS(=O)(=O)c1ccc2nc(NC(=O)CCNC(=O)c3ccccc3Cl)sc2c1 | -1.1 | 17.8 | 0.8 | -4.9 | 3.6 | · | · | ·
Cc1ccc(CNC(=O)c2ccc(N3CCC4(CC3)CC(c3cccc(Br)c3)=NO4)c(NC(=O)c3c(Cl)cccc3Cl)c2)cc1 | 21.3* | -8.3 | 10.7 | 33.4* | -0.5 | 13.6 | -1.7 | -0.8
Cc1cc(C)c2sc(NNC(=O)c3ccc(S(=O)(=O)N4CCc5ccccc5C4)cc3)nc2c1 | 24.3* | 3.5 | 15.3 | 63.7* | 3.9 | 37.5* | -2.1 | 55.6*
CCn1c(SCC(=O)NNC(=O)c2ccc(OC)cc2)nnc1-c1cccnc1 | -5.2 | -2.6 | 3.7 | -4.0 | -2.2 | · | · | ·
Cc1cn(CC(=O)NCc2nc3ccccc3[nH]2)c(=O)[nH]c1=O | · | · | · | -3.6 | · | · | · | ·
CCN1/C(=C/C=C/C=C/C=C/c2sc3ccccc3[n+]2CC)Sc2ccccc21 | 19.9* | -16.2 | 39.3 | 39.7* | -1.9 | 39.1* | -0.4 | 79.0*
O=C(Nc1nc(-c2ccccn2)cs1)c1ncc(Cl)c(Cl)c1Cl | 36.7* | -3.0 | 13.2 | 35.9* | 2.5 | 40.8* | 0.7 | 5.3
CN(Cc1ccccc1)C(=O)NC1CCCCC1 | -0.7 | 19.1 | 0.4 | 0.7 | 0.1 | · | · | ·
CCCC(=O)NC(c1ccccc1OC)c1ccc2cccnc2c1O (centres undefined) | -2.5 | 2.4 | 0.3 | 8.5 | -1.0 | · | · | ·
CC(C)OC(=O)c1cc(NC(=S)Nc2ccc([N+](=O)[O-])cc2)cc(C(=O)OC(C)C)c1 | -1.3 | -1.4 | 8.4 | 10.4 | 2.3 | · | · | ·
COc1ccc(-c2cc(C(=O)NNC(=S)NC(=O)c3c(-c4ccccc4)noc3C)[nH]n2)cc1 | 17.7* | 11.1 | 33.9 | 42.5* | 2.2 | 16.9* | -0.5 | 52.5*
O=C(COC(=O)c1ccc(S(=O)(=O)Nc2ccccc2)cc1)NC1CCCC1 | 6.5 | 5.7 | -2.4 | -4.2 | 4.9 | · | · | ·
COc1ccc2c(Cl)c(C(=O)NCCCn3ccnc3)sc2c1Cl | 18.4* | 8.6 | 30.5 | 35.7* | -3.0 | 2.6 | -4.0 | 7.4
O=C(CSc1nc2ccc(NC(=O)CSc3nnnn3-c3ccccc3)cc2s1)Nc1ccccc1 | 20.3* | -3.2 | 25.7 | 38.9* | 2.9 | 25.8* | -2.0 | 19.8
COc1ccccc1NS(=O)(=O)c1cccc(-n2c(O)c(C=Nc3ccccc3C(=O)O)c3ccccc3c2=O)c1 | 22.6* | 22.0 | 21.1 | 31.1* | 4.0 | 12.2 | 1.0 | 54.0*
Cc1ccc(C2(C)NC(=O)N(CC(=O)Nc3cc(S(=O)(=O)N(C)C)ccc3C)C2=O)cc1 (centres undefined) | -1.1 | -14.9 | -2.8 | 2.8 | 0.0 | · | · | ·
SMILES | PP1 inh | PREPL inh | Rpn11 block | NadD inh | PP5 inh | PP1 confirm | PP5 inh counter | NadD conf
Cc1onc(-c2ccccc2)c1C(=O)NNC(=S)NC(=O)/C=C/c1ccccc1 | 14.4 | -2.1 | 19.4 | 13.8 | 3.6 | · | · | ·
Cc1cc(-c2csc(NC(=O)c3ccc(=O)[nH]c3)n2)c(C)n1Cc1ccccc1 | 27.5* | 14.9 | 15.0 | 48.1* | -0.7 | 14.3 | -1.7 | 39.7
NC(=O)[C@H](Cc1cc2ccccc2s1)NC(=O)[C@@H]1CC2(CC(c3cccc(NC(=O)[C@@H]4CCC(=O)N4)c3)=NO2)CN1C(=O)/C=C/c1c(F)cccc1Cl (some centres undefined) | 30.1* | -35.3 | 9.3 | 34.4* | 5.3 | 20.0* | 6.2 | 21.0
CCc1ccc(-n2c(C)cc(/C=N/NC(=O)OC)c2C)cc1 | -2.3 | 3.1 | 13.0 | 2.2 | -0.1 | · | · | ·
N#CCSc1nc2ccc(N3CCCCC3)cc2c(=O)n1Cc1ccccc1 | 23.1* | 26.6 | -1.9 | 41.1* | 3.7 | 20.9* | -0.7 | 5.5
O=C(Nc1nc(-c2ccccn2)cs1)c1cc2ccccc2o1 | 10.3 | 0.8 | 32.6 | 8.2 | -1.7 | · | · | ·
Cc1c(N2C(=O)c3ccccc3C2(O)c2ccccc2)c(=O)n(-c2ccccc2)n1C (centres undefined) | -4.6 | 10.5 | 15.8 | -0.2 | 0.3 | · | · | ·
Cc1ccc([C@H]2C[C@@H](n3cc(COC(=O)c4ccccc4)nn3)[C@H](O)CN2C(=O)C2CCCCC2)cc1 | · | · | 6.8 | 3.3 | · | · | · | ·
O=c1[nH]c(CN2CCc3ccccc32)nc2scc(-c3cccs3)c12 | 18.6* | 0.1 | 35.3 | 42.3* | -1.3 | 13.3 | -1.1 | 13.5
CC(=O)Nc1ccc(NC(=O)c2ccc(COc3ccccc3)cc2)cc1 | 0.2 | -7.7 | -0.6 | 1.6 | 3.1 | · | · | ·
